Compound activity as filed in PubChem.
Rv3671c inh = inhibits the M. tuberculosis serine protease Rv3671c; inhibition, % at 5.96 µM; 320,000 compounds, 0.048% hits; P9WHR9; in the data active = inhibition above about 38%;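 also: extracellular domain of Rv3671c used as enzyme; 0% = enzyme with DMSO and 100% = no enzyme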
Target sequence (P9WHR9 whole entry, looked up, the tested form may be a part): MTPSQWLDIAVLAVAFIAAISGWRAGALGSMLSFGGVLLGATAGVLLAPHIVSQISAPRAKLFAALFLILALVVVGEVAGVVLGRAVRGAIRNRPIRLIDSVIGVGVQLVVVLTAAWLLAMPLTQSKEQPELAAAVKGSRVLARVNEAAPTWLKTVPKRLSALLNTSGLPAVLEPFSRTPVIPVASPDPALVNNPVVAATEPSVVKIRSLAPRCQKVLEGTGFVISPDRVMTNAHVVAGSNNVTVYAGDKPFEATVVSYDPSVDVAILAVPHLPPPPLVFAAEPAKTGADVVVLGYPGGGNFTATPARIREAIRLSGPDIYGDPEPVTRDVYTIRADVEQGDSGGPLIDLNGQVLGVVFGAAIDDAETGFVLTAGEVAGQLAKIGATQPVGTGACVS
GDH-TPI counter-1 = GDH-TPI coupled enzyme inhibition counter-screen | inhibition, % at 4.8 µM | 360,000 compounds, 1.2% hits | GDH-TPI coupled enzyme counterscreen, NADH absorbance | AID 588335; in the data active = inhibition above about 30%;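 also: 0% = DMSO wells and 100% = wells lacking the enzyme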
FBA Mtb inh = inhibitors of M. tuberculosis fructose-bisphosphate aldolase; inhibition, % at 1 µM; P9WQA3; 360,000 compounds, 2.3% hits; purified M. tuberculosis FBA, fluorescence read-out;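 also: 0% = vehicle and 100% = reference inhibitor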
UGM FP inh = blocks M. tuberculosis UGM enzyme. AID 504406. 320,000 compounds, 0.06% hits. inhibition, % at 10 µM. purified UGM, fluorescence polarization probe displacement; in the data active = inhibition above about 10%, passing the limit was not always enough; inconclusive = no clear call, values can overlap the other calls
Mtb FBA inh conf = Mtb FBA inhibition, confirmed; shares compounds with FBA Mtb inh; purified M. tuberculosis FBA, fluorescence read-out; inhibition, % at 1 µM; 5,600 compounds, 78% hits; AID 651616;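 also: 0% = vehicle wells and 100% = reference inhibitor wells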
GDH-TPI counter-2 = GDH-TPI inhibition counter-screen for FBA inhibitors; inhibition, % at 1 µM; AID 652141; GDH-TPI coupled enzyme counterscreen, fluorescence; shares compounds with FBA Mtb inh; 5,600 compounds, 81% hits; in the data active = inhibition above about 10%
GDH-TPI DR = counter-screen for M. tuberculosis FBA inhibitors: GDH-TPI dose response | IC50, µM | GDH-TPI coupled enzyme assay, fluorescence, artifact counterscreen | 170 compounds, 79% hits | shares compounds with FBA Mtb inh | AID 652145; call rule not given here
Numbers without * were called inactive; u = inconclusive; x = not tested or not shown; + = active, no number. An excerpt weighted towards active compounds, which were near 3.5% of everything screened. Rule as the data show it, unless noted: active = inhibition above about 27%; inactive = the rest.

SMILES	Rv3671c inh	GDH-TPI counter-1	FBA Mtb inh	UGM FP inh	Mtb FBA inh conf	GDH-TPI counter-2	others
Cc1c(C)c2ccc(OCC(=O)NC3CCN(Cc4ccccc4)CC3)cc2oc1=O	2.2	13.4	38.7*	1.0	49.6*	39.2*
Cc1cc(C)n2nc(SCC(=O)N3CCCC(C)C3)nc2n1 (stereo unspecified)	-0.2	0.4	3.3	-0.6	x	x
Cc1ccc(S(=O)(=O)N[C@H](C(=O)Oc2ccc3c(C(F)(F)F)cc(=O)oc3c2)c2ccccc2)cc1	-0.9	9.8	23.5	-1.6	x	x
CCCCCc1nnc(NC(=O)NS(=O)(=O)c2ccc(C)cc2)s1	4.2	1.5	41.4*	0.3	150.9*	120.9*
COc1cc(CC(=O)OCC(=O)N(C)C2CCCCC2)cc(OC)c1OC	8.3	-1.0	-1.3	-1.3	x	x
COc1ccc(-c2ccc(-c3noc(C(C)C)n3)c(OC)n2)cc1	-5.7	25.4	108.1*	-0.3	135.0*	106.9*
Cc1ccc(/C=N/Nc2cccc(C(=O)O)c2)s1	9.1	16.2	-1.2	-0.4	x	x
O=c1cc(C(F)(F)F)c2sc(N3CCCCC3)nc2[nH]1	1.1	19.6	86.0*	-1.7	162.0*	124.8*
Cc1ccc(Cn2c(N)c(S(=O)(=O)c3cccs3)c3nc4ccccc4nc32)cc1	6.2	8.5	18.0	-0.4	x	x
Cc1c(Cc2ccccc2)c(=O)oc2c(C)c(OCc3nn[nH]n3)ccc12	-9.3	18.2	65.9*	-1.9	+	+
COc1ccc(-c2nc(C#N)c(N3CC(C)OC(C)C3)o2)cc1OC (stereo unspecified)	1.4	5.7	61.5*	0.8	97.9*	85.2*
CCOc1ccc(Br)cc1S(=O)(=O)NCc1ccncc1	0.4	-2.5	-0.2	0.7	x	x
O=C(O)c1ccc(N=Cc2c(O)n(Cc3ccc(F)cc3)c(=O)[nH]c2=O)cc1	1.2	1.3	-5.7	1.1	x	x
CN1CC=C2C(C#N)=C(N)C(C#N)(C#N)[C@H](c3cccc(Cl)c3)C2C1 (stereo partly specified)	3.8	12.4	28.5*	-1.0	8.8	-0.5
O=C1N=C(N2CCN(c3ccccc3)CC2)S/C1=C/c1cccs1	0.1	25.8	33.8*	3.6	6.2	-7.7
COc1ccccc1[C@H]1C(c2cccc(C)c2)=NN(c2ccccc2)[C@@H]1CO	x	20.0	44.1*	x	108.5*	114.3*
COC(=O)c1ccc(NC(=O)Cn2nc(C(=O)Nc3ccc(C)cc3)ccc2=O)cc1	-15.4	5.9	-2.9	-0.5	x	x
CCOc1ccc(CNC(=O)c2ccc3c(c2)N(CC)CCS3)cc1	2.2	6.2	70.9*	0.4	122.3*	88.2*
CC(C)S(=O)(=O)C/C(N)=N/OC(=O)c1cc(Cl)cc(Cl)c1	6.8	-5.5	-2.7	3.3	x	x
CC(C)NC(=S)N/N=C/c1ccc(N2CCOCC2)cc1	-1.8	39.7*	37.5*	0.4	120.0*	88.7*
COc1ccccc1CNC(=O)CCc1c(C)nc2cc(-c3ccccc3OC)nn2c1C	-4.7	9.3	16.5	-0.5	x	x
COc1ccc(CCN(C)C(=O)C2CCN(C(=O)Nc3ccccc3)CC2)cc1OC	-2.4	0.7	6.3	6.0	x	x
Cc1nn(Cc2ccccc2Cl)c2sc(C(=O)Nc3ccccc3N3CCOCC3)cc12	-12.1	14.8	97.4*	-3.1	71.8*	63.6*
Cc1c(Cc2ccccc2)c(=O)oc2c(C)c(OCC(=O)N[C@@H](Cc3ccccc3)C(=O)O)ccc12	-13.4	11.8	52.7*	0.9	+	+
O=c1[nH]c2cc3c(cc2cc1CN(Cc1cccnc1)Cc1nnnn1Cc1ccco1)OCCO3	-11.6	17.9	34.1*	1.7	-1.9	0.0
SMILES	Rv3671c inh	GDH-TPI counter-1	FBA Mtb inh	UGM FP inh	Mtb FBA inh conf	GDH-TPI counter-2	others
Cc1oc2cc3oc(=O)c(CC(=O)NCCCC(=O)O)c(C)c3cc2c1C	-6.2	7.1	6.4	0.1	x	x
Cc1ccc(O)c(C=Nc2ccc3[nH]ncc3c2)c1	-2.6	-3.7	42.1*	-1.8	118.4*	82.8*
CCOc1ccc2oc(C(=O)OCC(=O)NC3CC3)c(C)c2c1	5.0	2.9	40.1*	2.2	62.0*	47.2*
CC(=O)NC(c1ccco1)c1cc(Cl)c2ccccc2c1O (stereo unspecified)	-1.5	11.7	36.7*	3.3	+	+
COCc1cc(CNC(=O)C2CCC(=O)N(Cc3ccccc3OC)C2)[nH]n1 (stereo unspecified)	4.0	1.4	1.7	0.7	x	x
Cc1c(CC(=O)NCCC(C)C)c(=O)oc2cc3c(cc12)CCC(C)(C)O3	5.6	6.4	41.7*	1.2	90.3*	70.8*
O=C1c2ccccc2C(=O)c2c(/C=C/N3CCCCC3)ccnc21	x	2.3	-3.2	x	x	x
Cc1cccn2c(=O)c3cc(S(=O)(=O)c4ccc(Br)cc4)c(=N)n(C4CCCC4)c3nc12	4.2	-4.3	0.1	-0.1	x	x
O=C(O)/C=C/c1cn(-c2ccccc2)nc1-c1cc2ccccc2o1	-15.9	8.6	90.6*	1.4	+	156.8*
CSc1ncnc2c1ncn2CCCNCc1ccccn1	x	6.2	3.2	x	x	x
COc1cccc(C(=O)C2CCCN(C(=O)c3ccccn3)C2)c1 (stereo unspecified)	1.0	2.7	-3.5	-3.9	x	x
Cc1ccc(C2=CC(c3ccccc3)n3ncnc3N2)cc1 (stereo unspecified)	-11.1	3.1	67.5*	3.5	87.9*	67.4*
CCn1c(SC)nnc1-c1ccc(S(=O)(=O)N2CCCCC2)cc1	-1.3	9.9	28.3*	-2.0	42.1*	34.4*
COc1ccc(-c2cc3nc(NCCN4CCCC4)n(C)c(=O)c3s2)cc1OC	x	20.4	38.9*	x	96.1*	72.5*
CCCCN(CC)CCCNC(=O)c1cc2c(=O)n(CC)c3ccccc3c2s1	-9.2	14.0	79.2*	-1.3	6.3	-2.0
CCCCOc1ncnc2c1[nH]c1ccc(C)cc12	-5.8	-3.8	38.3*	-0.6	-6.6	-3.9
COCCn1cc(C(=O)NCc2cccs2)c2c3ccccc3n(C)c2c1=O	-3.8	11.6	23.2	-0.9	x	x
CC(C)COC(=O)N1CCCC(c2cc(C(=O)Nc3ccccc3Cl)no2)C1 (stereo unspecified)	x	4.8	-3.1	x	x	x
CC(=O)O[C@H](COc1c2ccoc2cc2oc(=O)ccc12)C(C)(C)O	8.0	12.1	44.9*	0.4	0.1	-6.1
CCOC(=O)NN1C(=O)c2ccccc2NC1C (stereo unspecified)	7.9	0.3	72.5*	-2.9	146.3*	116.4*
O=C(NCc1cc2ccccc2[nH]1)C1CCC(=O)N(CCCN2CCCC2=O)C1 (stereo unspecified)	-2.4	4.8	30.0*	3.5	62.4*	32.2*
COc1ccc2c(COC(=O)c3n[nH]c4ccccc34)cc(=O)oc2c1	-22.1	13.6	34.5*	-1.7	123.8*	106.6*
COc1ccc(OCCOC(=O)CN2C(=O)NC3(CCCC3)C2=O)cc1	-8.4	-5.2	1.1	-0.6	x	x
CC(OC(=O)c1ccc(S(=O)(=O)NCc2ccco2)cc1)C(=O)Nc1ccc(Cl)cn1 (stereo unspecified)	-4.7	-1.9	-1.0	-2.3	x	x
CCC(C(=O)OCC(=O)N1C(C)CCCC1C)c1ccccc1 (stereo unspecified)	4.1	4.3	3.2	0.7	x	x
CNC(=S)N(Cc1cc2cc(OC)c(OC)cc2[nH]c1=O)C1CCCC1	1.2	9.2	9.6	-0.9	x	x
CCC(C)(C)c1ccc(OC(=O)c2cccnc2Cl)cc1	4.8	-9.1	-1.7	-2.8	x	x
